The record followed here is PubChem BioAssay (EPA / NIEHS).

Read-out in test [1]: Interferon-gamma inducible Protein 10 (IP10), CXCL10 (gene 3627)
The test is described as follows: BSK_hDFCGF_IP10: BioMAP Diversity Plus: hDFCGF Assay for Interferon-gamma inducible Protein 10 (IP10) Biomarker Activity (AID 2283053). The settings on record: primary human foreskin fibroblasts; actives raise or lower the signal. The procedure, abridged:
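Primary foreskin fibroblasts, human; 24 h compound exposure; IP-10 by ELISA; bidirectional fit vs DMSO.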

Read-out in test [2]: Urokinase-type plasminogen activator receptor (uPAR), PLAUR (gene 5329)
Nature of the test: BSK_CASM3C_uPAR: BioMAP Diversity Plus: CASM3C Assay for Urokinase-type plasminogen activator receptor (uPAR) Biomarker Activity (AID 2283054).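 Note: cell-surface uPAR protein level quantified by ELISA.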 Particulars: primary human coronary artery smooth muscle cells; actives raise or lower the signal.

Read-out in test [3]: Vascular cell adhesion molecule 1 (VCAM1), VCAM1 (gene 7412)
Nature of the test: BSK_CASM3C_VCAM1: BioMAP Diversity Plus: CASM3C Assay for Vascular cell adhesion molecule 1 (VCAM1) Biomarker Activity (AID 2283055).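 Note: VCAM-1 protein level quantified by ELISA on the cells.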 Particulars: primary human coronary artery smooth muscle cells; actives raise or lower the signal.

Read-out in test [4]: Collagen III, COL3A1 (gene 1281)
Nature of the test: BSK_hDFCGF_CollagenIII: BioMAP Diversity Plus: hDFCGF Assay for Collagen III Biomarker Activity (AID 2283056). The settings on record: primary human foreskin fibroblasts; actives raise or lower the signal. The gist of the method: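 hDFCGF primary human dermal fibroblasts; 24 h chemical exposure; collagen III by ELISA; bidirectional curve fit vs DMSO baseline (gain or loss of signal).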

Read-out in test [5]: Epidermal growth factor receptor (EGFR), EGFR (gene 1956)
Nature of the test: BSK_hDFCGF_EGFR: BioMAP Diversity Plus: hDFCGF Assay for Epidermal growth factor receptor (EGFR) Biomarker Activity (AID 2283057). Particulars: primary human foreskin fibroblasts; actives raise or lower the signal. The procedure, abridged: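 hDFCGF system, primary human foreskin fibroblasts; compound 24 h; EGFR measured by ELISA; DMSO = negative control/baseline; bidirectional fitting.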

Read-out in test [6]: Interleukin-8 (IL8), CXCL8 (gene 3576)
The test is described as follows: BSK_hDFCGF_IL8: BioMAP Diversity Plus: hDFCGF Assay for Interleukin-8 (IL8) Biomarker Activity (AID 2283058). The settings on record: primary human foreskin fibroblasts; actives raise or lower the signal. The procedure, abridged: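 ELISA read-out of IL-8 from primary human foreskin fibroblast cultures taken 24 h after dosing; values are bidirectional fits relative to DMSO vehicle.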

Test [7] can be described thus: BSK_hDFCGF_Proliferation: Cell Proliferation Assessment in the BioMAP Diversity Plus: hDFCGF Assay (AID 2283059).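 Note: curves fitted for both rise and fall of signal versus DMSO baseline.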 Particulars: primary human foreskin fibroblasts. The gist of the method: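 Steps: dose primary human dermal fibroblasts (foreskin); […] fix in 10% TCA; stain with 0.1% SRB; read 560 nm; fit gain or loss of signal against DMSO.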
Read-out in test [8]: Macrophage colony-stimulating factor (MCSF), CSF1 (gene 1435)
The test is described as follows: BSK_hDFCGF_MCSF: BioMAP Diversity Plus: hDFCGF Assay for Macrophage colony-stimulating factor (MCSF) Biomarker Activity (AID 2283060). Particulars: primary human foreskin fibroblasts; actives raise or lower the signal. The procedure, abridged: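 ELISA read-out of M-CSF in human dermal foreskin fibroblast cultures, 24 h after chemical dosing; gain or loss of signal fitted bidirectionally relative to DMSO baseline.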

Read-out in test [9]: TIMP metallopeptidase inhibitor 1 (TIMP1), TIMP1 (gene 7076)
Nature of the test: BSK_hDFCGF_TIMP1: BioMAP Diversity Plus: hDFCGF Assay for TIMP metallopeptidase inhibitor 1 (TIMP1) Biomarker Activity (AID 2283062). The settings on record: primary human foreskin fibroblasts; actives raise or lower the signal. The procedure, abridged: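 ELISA readout of TIMP-1 from human dermal foreskin fibroblast cultures 24 h post-dosing. Curves were fitted in both directions against DMSO baseline, with SRB total-protein staining in parallel cultures as a cytotoxicity check.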

Read-out in test [10]: Monokine induced gamma interferon (MIG), CXCL9 (gene 4283)
The test is described as follows: BSK_hDFCGF_MIG: BioMAP Diversity Plus: hDFCGF Assay for Monokine induced gamma interferon (MIG) Biomarker Activity (AID 2283063). Particulars: primary human foreskin fibroblasts; actives raise or lower the signal. The gist of the method:
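Fibroblasts (human foreskin, primary) dosed, 24 h, MIG by ELISA; fit bidirectional vs DMSO.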

Read-out in test [11]: Matrix Metallopeptidase 1 (MMP1), MMP1 (gene 4312)
Nature of the test: BSK_hDFCGF_MMP1: BioMAP Diversity Plus: hDFCGF Assay for Matrix Metallopeptidase 1 (MMP1) Biomarker Activity (AID 2283064). Particulars: primary human foreskin fibroblasts; actives raise or lower the signal. The gist of the method: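 Primary human foreskin fibroblasts in the hDFCGF system were dosed with test chemical, and MMP1 was measured by ELISA 24 h later. Values come from bidirectional curve fitting against the DMSO baseline.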

Read-out in test [12]: Vascular cell adhesion molecule 1 (VCAM1), VCAM1 (gene 7412)
The test is described as follows: BSK_hDFCGF_VCAM1: BioMAP Diversity Plus: hDFCGF Assay for Vascular cell adhesion molecule 1 (VCAM1) Biomarker Activity (AID 2283065). The settings on record: primary human foreskin fibroblasts; actives raise or lower the signal. The gist of the method: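 ELISA read-out of VCAM-1 on human skin fibroblasts, 24 h post-dose; gain or loss of signal fitted bidirectionally against DMSO baseline.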

Read-out in test [13]: Plasminogen activator inhibitor-1 (PAI1), SERPINE1 (gene 5054)
The test is described as follows: BSK_hDFCGF_PAI1: BioMAP Diversity Plus: hDFCGF Assay for Plasminogen activator inhibitor-1 (PAI1) Biomarker Activity (AID 2283066). The settings on record: primary human foreskin fibroblasts; actives raise or lower the signal. The procedure, abridged: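 Primary dermal fibroblasts (human foreskin), hDFCGF system; compound 24 h; PAI-1 by ELISA; bidirectional fit vs DMSO control.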

Read-out in test [14]: Interferon-gamma inducible Protein 10 (IP10), CXCL10 (gene 3627)
The test is described as follows: BSK_KF3CT_IP10: BioMAP Diversity Plus: KF3CT Assay for Interferon-gamma inducible Protein 10 (IP10) Biomarker Activity (AID 2283068). Particulars: primary human keratinocytes with fibroblasts; actives raise or lower the signal. The gist of the method: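 KF3CT co-culture (keratinocytes + foreskin fibroblasts), 24 h compound, IP-10 by ELISA; bidirectional fit vs DMSO baseline.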

Test [15] is described as follows: BSK_KF3CT_SRB: Viability Assessment in the BioMAP Diversity Plus: KF3CT Assay (AID 2283069).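 Note: total protein by sulforhodamine B staining as a cytotoxicity measure; read 24 h after compound addition.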 The settings on record: primary human keratinocytes with fibroblasts. The procedure, abridged: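 Human primary keratinocyte plus foreskin fibroblast co-culture exposed to chemicals for 24 h. Total protein measured by 0.1% sulforhodamine B staining after 10% TCA fixation, read at 560 nm; bidirectional fitting versus DMSO baseline.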

Read-out in test [16]: Interleukin-1 alpha (IL1a), IL1A (gene 3552)
The test is described as follows: BSK_KF3CT_IL1a: BioMAP Diversity Plus: KF3CT Assay for Interleukin-1 alpha (IL1a) Biomarker Activity (AID 2283070). The settings on record: primary human keratinocytes with fibroblasts; actives raise or lower the signal. The gist of the method:
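Human keratinocyte plus foreskin fibroblast primary co-culture, sampled 24 h after chemical dosing. IL-1a measured by ELISA; responses fitted bidirectionally against DMSO baseline (negative control), so gain or loss of signal both count.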

Read-out in test [17]: TIMP metallopeptidase inhibitor 2 (TIMP2), TIMP2 (gene 7077)
The test is described as follows: BSK_KF3CT_TIMP2: BioMAP Diversity Plus: KF3CT Assay for TIMP metallopeptidase inhibitor 2 (TIMP2) Biomarker Activity (AID 2283071). Particulars: primary human keratinocytes with fibroblasts; actives raise or lower the signal. The procedure, abridged:
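Cells: human keratinocytes co-cultured with foreskin fibroblasts. Treat with chemical, 24 h. Measure TIMP-2 by ELISA; fit curves bidirectionally vs DMSO baseline.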

Read-out in test [18]: Transforming growth factor beta 1 (TGFb1), TGFB1 (gene 7040)
The test is described as follows: BSK_KF3CT_TGFb1: BioMAP Diversity Plus: KF3CT Assay for Transforming growth factor beta 1 (TGFb1) Biomarker Activity (AID 2283072). Particulars: primary human keratinocytes with fibroblasts; actives raise or lower the signal. The gist of the method:
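Primary human skin cells (keratinocytes, foreskin fibroblasts) were co-cultured, exposed to test chemical and sampled at 24 h. TGF-b1 levels were measured by ELISA and fitted bidirectionally relative to DMSO.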

Read-out in test [19]: Intercellular Adhesion Molecule 1 (ICAM1), ICAM1 (gene 3383)
Nature of the test: BSK_KF3CT_ICAM1: BioMAP Diversity Plus: KF3CT Assay for Intercellular Adhesion Molecule 1 (ICAM1) Biomarker Activity (AID 2283067). The settings on record: primary human keratinocytes with fibroblasts; actives raise or lower the signal. The gist of the method:
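ELISA readout of ICAM-1; KF3CT human skin co-culture (keratinocytes + foreskin fibroblasts), 24 h post-dose; gain/loss fit vs DMSO baseline.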

Each structure is given as a SMILES string. Activity calls are given as the source filed them. Rule for the calls: active = hit-call score of the fitted dose curve at least 0.9, where 1 is the maximum; inactive = score below 0.9.

As for `COCC(=O)N(c1c(C)cccc1C)[C@H](C)C(=O)OC`, the result in [1], in test [2], in test [3], in test [4], in [5] and in test [6] was inactive. In addition, the result in test [7], in test [8], in test [9], in [10], in test [11] and in test [12] was inactive. Moreover, the outcome in [13], in test [14], in [15], in [16], in [17] and in test [18] was inactive.
Take `CCOP(=O)(OCC)SCCSCC`: the outcome in [1], in [2], in test [3], in test [4], in test [5] and in test [6] was inactive. Also, the outcome in test [7], in test [8], in test [9], in test [10], in test [11] and in test [13] was inactive. Further, the outcome in test [14], in test [15], in test [16], in [17] and in test [18] was inactive.
Turning to `Cc1cc(C(C)(C)c2ccc(O)c(C)c2)ccc1O`, the outcome in [1], in [5], in test [6], in test [9], in test [10] and in test [11] was inactive. Further, the result in [13], in test [19], in test [14], in test [15] and in [16] was inactive. Further, the AC50 is 17.1 µM (active) in test [2]; 13.9 µM (active) in test [3]; 15.6 µM (active) in test [4]; 13.9 µM (active) in test [7]; 15.3 µM (active) in test [8]; 12.2 µM (active) in [17]. The AC50 in [18] was 10 µM (active).
In the case of `CC(C)(C)c1cc([N+](=O)[O-])cc(C(C)(C)C)c1O`, the result in test [1], in test [3], in test [4], in test [5], in test [6] and in [7] was inactive. Moreover, the outcome in [8], in [9], in test [10], in [11], in [12] and in [13] was inactive. Further, the result in test [15], in test [16] and in test [18] was inactive. Further, the figures for the AC50 in test [2], in test [14] and in test [17] were 11.8 µM (active), 0.0652 µM (active) and 20 µM (active), respectively.
